Several values for one entry are separate records, joined by “and”; a condition that tells them apart may be missing. Equal values may be shown once. Inconclusive results are not listed. Activity calls are given as the source filed them. The call rests on the fitted dose curve; in most records, active means well fitted cell-killing curve with a large enough effect in the repeat runs; inconclusive means weak or mixed curves, or effect the other way; inactive means flat fitted curve, though single readings scatter.
Experiment: qHTS assay to identify small molecule agonists of the estrogen receptor beta (ER-beta) signaling pathway - cell viability counter screen (AID 1259380); further: nearly all actives have a fitted effect of over 30% in size
Settings: ER-beta-bla HEK293T viability, CellTiter-Glo luminescence, 16 h; series mostly up to 92.4 µM; activity change, negative = cytotoxicity: at the top concentration
Excerpt: National Center for Advancing Translational Sciences [NCATS]
NIH Chemical Genomics Center [NCGC]
U.S. Environmental Protection Agency [EPA]
National Institutes of Environmental Health Sciences [NIEHS]
National Toxicology Program [NTP]
U.S. Food and Drug Administration [FDA]
Estrogen receptor (ER), a nuclear hormone receptor, plays an important role in development, metabolic homeostasis and reproduction. Two subtypes of ER, ER-alpha and ER-beta, have similar expression patterns with some uniqueness in both types. Endocrine disrupting chemicals (EDCs) and their interactions with steroid hormone receptors like ER causes disruption of normal endocrine function. To identify the compounds that activate ER signaling, an ER beta-UAS-bla GripTite cell line (Life Technologies, Madison, WI, USA) containing a beta-lactamase reporter gene under the control of an UAS response element was used to screen Tox21 10K compound library. The cytotoxicity of the Tox21 compound library against the ER-beta-bla cell line was tested in parallel by measuring the cell viability using CellTiter-Glo assay in the same wells.
Tox21 Assay Protocol Summary:
ER-beta-UAS-bla HEK293T cells were dispensed at 2,000 cells/5 uL of assay medium containing 2% charcoal stripped FBS per well into black wall/clear-bottom 1536-well plates using a Multidrop Combi (ThermoFisher Scientific, Waltham, MA) dispenser. After the assay plates were incubated at a 37C and 5% CO2 for 6 hr, 23 nL of compounds dissolved in DMSO, positive controls or DMSO only was transferred to the assay plate by a Pintool station (Kalypsys, San Diego, CA). The plates were incubated at 37C and 5% CO2 for 16 hr. Then 1 uL of LiveBLAzerTM B/G FRET substrate was added using a BioRAPTR FRD (Flying Reagent Dispenser, Aurora Discovery, San Diego, CA) and then the plates were incubated at room temperature for 2 hours, and fluorescence intensity was measured by an Envision plate reader (PerkinElmer, Shelton, CT). For cell viability readout that measures cytotoxicity, 4 uL/well of CellTiter-Glo reagent was added into the assay plates using a FRD. After 30 min incubation at room temperature, the luminescence intensity in the plates was measured using a ViewLux (PerkinElmer) plate reader.
On the % scale 0 is the no-effect control and ±100 the full control effect; potency means the concentration at half of the fitted maximal effect.

SMILES | activity change, negative = cytotoxicity | Potency
Oc1ccccc1O | -8.02% (inactive) | –
COc1c(C)c2c(c(O)c1C/C=C(\C)CCC(=O)OCCN1CCOCC1)C(=O)OC2 | – | 0.335 µM (active)
COc1ccc(-c2coc3cc(O)ccc3c2=O)cc1 | -9.77% (inactive) | –
CC(C)(C)NSc1nc2ccccc2s1 | -4.72% (inactive) | –
Cc1ccc(C(=O)O)cc1 | -0.854% (inactive) | –
O=C1C(c2[nH]c3ccc(S(=O)(=O)O)cc3c2O)=Nc2ccc(S(=O)(=O)O)cc21 | 2.58% (inactive) | –
CC1=CCC(=C(C)C)CC1 | 2.53% (inactive) | –
CCCCCC/C=C\CCCCCCCC(=O)O | -1.98% (inactive) | –
CCCCCCCC | 11.9% (inactive) | –
Cc1ccc(-c2ccccc2)cc1 | 0.841% (inactive) | –
OCCN1CCN(CCCN2c3ccccc3Sc3ccc(C(F)(F)F)cc32)CC1 | – | 26.6 µM (active)
COc1cccc(OC)c1C(=O)O | 1.59% (inactive) | –
O=C(/C=C/c1ccc(O)c(O)c1)O[C@@H](C(=O)O)[C@@H](OC(=O)/C=C/c1ccc(O)c(O)c1)C(=O)O | -0.0835% (inactive) | –
OC[C@@H](O)[C@@H](O)CO | -1.22% (inactive) | –
CCCCCCCCCCCCOCCOCCOCCOCCOCCOCCOCCOCCOCCO | – | 26.6 µM (active)
CCO[Si](OCC)(OCC)OCC | 4.08% (inactive) | –
C=Cc1cccc(C)c1 | – | inactive
Cc1c(N)cccc1C(F)(F)F | 11.3% [at 42.5 µM] (inactive) | –
FC(F)(F)c1cccc(Cl)c1 | 1.4% (inactive) | –
Cc1ccc(N/N=c2\c(=O)cc/c(=N\Nc3ccc(S(=O)(=O)O)cc3)c2=O)c(C)c1 | -0.311% (inactive) | –

SMILES | activity change, negative = cytotoxicity | Potency
CCCCNS(=O)(=O)c1ccc(C)cc1 | 1.39% (inactive) | –
[Cu+] | 3.67% (inactive) | –
Clc1ccnc(Cl)n1 | 1.9% (inactive) | –
Oc1cc(Cl)cc(Cl)c1Cl | – | 31.4 µM (active)
O=C(O)[C@H](O)[C@@H](O)[C@H](O[C@@H]1O[C@H](CO)[C@H](O)[C@H](O)[C@H]1O)[C@H](O)CO | 8.76% [at 42.5 µM] (inactive) | –
COC(C)=O | 8.52% (inactive) | –
c1ccsc1 | 1.5% (inactive) | –
CCCCCCCCCCCCCC[N+](C)(C)Cc1ccccc1 | – | 27.7 µM (active) and 10.6 µM (active) and 11.2 mM (active)
OC1CCCc2ccccc21 (stereo not given) | 2.71% (inactive) | –
CCC(COC(=O)CCS)(COC(=O)CCS)COC(=O)CCS | 4.46% (inactive) | –
CC(C)CCOC(=O)/C=C/c1ccccc1 | 5.21% (inactive) | –
O=C1c2ccccc2C(=O)N1SC1CCCCC1 | – | 54.5 µM (active)
O=C(O)Cc1ccccc1Nc1c(Cl)cccc1Cl | – | 13.7 µM (active)
CCn1c2ccccc2c2cc([N+](=O)[O-])ccc21 | 0.401% (inactive) | –
CC(C)=CCC1=C(O)c2ccccc2C(=O)C1=O | – | 1.53 µM (active)
CN(C)CCN1CCN(c2cccc(Cl)c2)C1=O | -0.603% [at 42.5 µM] (inactive) | –
CC1(C)CC(O)CC(C)(C)N1 | 6.93% (inactive) | –
Cc1c2ccccc2c(C)c2c1ccc1ccccc12 | – | 30.3 µM (active) and 27.3 µM (active)
CCN(CC)C(=O)c1cc(S(=O)(=O)Cc2ccccc2)c(N2CCC(c3ccccc3)CC2)cc1N(CC)CCN(C)C | – | 19.1 µM (active)
Cc1cc(C(C)(C)C)cc(C)c1CC1=NCCN1 | 1.86% [at 42.5 µM] (inactive) | –

— PubChem BioAssay (Tox21)
